From PubChem BioAssay
CYP2C19 inh: human CYP2C19 inhibition; P33261; CYP2C19 Supersomes, luciferin-H EGE luminescence, 30 min; inhibition, % at 5 µM; actives 21% (n = 96,000);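 active means CYP2C19 inhibition above a set limit at 5 µM in the primary screen, cut at about 50% in these data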;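 further: plate controls were negative control wells for no effect and 2.5 mM tranylcypromine positive control for full effect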
Target sequence (P33261 whole entry, looked up): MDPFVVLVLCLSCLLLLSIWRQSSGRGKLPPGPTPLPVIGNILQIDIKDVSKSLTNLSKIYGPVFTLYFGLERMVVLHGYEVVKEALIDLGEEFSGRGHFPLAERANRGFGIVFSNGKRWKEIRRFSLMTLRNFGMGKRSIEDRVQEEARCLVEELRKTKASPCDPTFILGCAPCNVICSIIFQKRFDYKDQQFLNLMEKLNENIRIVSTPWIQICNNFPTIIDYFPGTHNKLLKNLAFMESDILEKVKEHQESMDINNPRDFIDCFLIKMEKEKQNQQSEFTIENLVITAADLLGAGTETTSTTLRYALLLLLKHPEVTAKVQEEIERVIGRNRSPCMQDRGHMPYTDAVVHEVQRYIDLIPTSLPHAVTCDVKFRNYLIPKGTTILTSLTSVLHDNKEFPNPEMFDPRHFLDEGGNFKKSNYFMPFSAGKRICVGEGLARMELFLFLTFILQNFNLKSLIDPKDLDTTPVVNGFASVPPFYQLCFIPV
CYP2C9 activ: activators of human CYP2C9; activation factor at 5 µM; actives 1.4% (n = 96,000); AID 1024; recombinant CYP2C9, luciferin-H conversion, luminescence; stronger effect = higher value; factor 1 = untreated enzyme, 0 = blocked; P11712;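 active means activation factor of 2 or more for CYP2C9 at a 5 µM dose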;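 further: 0 = sulfaphenazole-blocked wells and 1 = vehicle-only wells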
PostGolgi yeast: growth inhibition of a yeast mutant, post-Golgi transport screen. post-Golgi transport phenotypic cell assay. inhibition, % at 10 µM. actives 0.9% (n = 98,000);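 further: yeast cells grown in 1536-well plates; yeast grown about 18 h at 30C before absorbance read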
CYP2C19 activ: activators of human cytochrome P450 2C19 | recombinant CYP2C19, luciferin-H EGE luminescence; stronger effect = higher value; 0 = fully inhibited enzyme, 1 = untreated enzyme | activation factor at 5 µM | P33261 | AID 1025 | 96,000 tested, under 10 active;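 active means activation factor of at least 2 at 5 µM in the primary screen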;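 further: 0 = wells with 2.5 mM tranylcypromine and 1 = vehicle-only wells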
CYP2C9 inhib: inhibitors of human CYP2C9; P11712; CYP2C9 Supersomes, luciferin-H conversion, luminescence; inhibition, % at 5 µM; actives 20% (n = 96,000); AID 777;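 active means blocking of liver enzyme CYP2C9 beyond about 50% at 5 µM, limit read from the data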
PostGolgi ctrl: growth of the yeast control strain, post-Golgi counter-screen; efflux-deficient yeast background strain, growth absorbance A615, 16 h; inhibition, % at 10 µM; actives 5% (n = 98,000); AID 738
Active calls of the source: *; . = not tested or not shown. Hits are enriched below; roughly 32% of the tested compounds scored in any of these assays. Unless noted, no stated cut-off is given here; in the data, active means inhibition above about 30%; inactive means the rest.

SMILES | CYP2C19 inh | CYP2C9 activ | PostGolgi yeast | CYP2C19 activ | CYP2C9 inhib | PostGolgi ctrl
CCOC(=O)c1sc(NC(=O)CSc2nnnn2-c2ccccc2)nc1C | 13 | 0.7 | 2 | 0.9 | 30 | 12
CC1(C)CC(=O)C2=C(C1)Nc1ccccc1NC2c1ccc2c(c1)OCO2 (centres undefined) | 7 | 1 | -9 | 0.9 | 0 | 2
O=C(NC1CCCC1)c1cccc(S(=O)(=O)N2CCCCC2)c1 | 8 | 0.8 | -7 | 0.9 | 24 | 23
Cc1ccc(-c2csc3nnc(SCC(=O)NCc4ccc5c(c4)OCO5)n23)cc1 | 26 | 0.6 | -4 | 0.7 | 44 | 25
Cc1ccc(C)c(OCC(O)CN2C(C)CCCC2C)c1 (centres undefined) | 4 | 1.1 | -6 | 1 | -14 | 0
CCN(CC)CCN(C(=O)Cn1nnc(-c2ccc(OC)c(OC)c2)n1)C(C(=O)NC1CCCC1)c1ccc(F)cc1 (centres undefined) | 25 | 1 | -2 | 0.8 | 3 | 4
CCOc1cc(S(=O)(=O)N2CCN(Cc3ccccc3)CC2)ccc1Br | 97* | 0.6 | 10 | 0 | 41 | 29
CN(C)c1ccc(NC(=O)CN2CCN(S(=O)(=O)c3cc(Cl)ccc3Cl)CC2)cc1 | 32 | 1.5 | 2 | 0.7 | -49 | 13
Cc1noc(C)c1C(=O)OCC(=O)Nc1ccccc1Oc1ccccc1 | 35 | 0.5 | -1 | 0.7 | 50 | 9
Cc1sc2c(c1C)CN(C1CC(C)(C)NC(C)(C)C1)CN2C(=O)c1ccco1 | 5 | 1 | -14 | 1 | 3 | 3
N#CC1=C(N)SC(N)=C(C#N)C1Cc1ccccc1 | 46 | 0.7 | -1 | 0.5 | 34 | 4
CCc1c(C#N)c(SCCC(=O)Nc2ccc(OC)cc2)nc2c1C(=O)CC(C)(C)C2 | 83* | 0.2 | -3 | 0.2 | 84* | 5
CCOC(=O)Cn1c(-c2ccccn2)nc2ccccc21 | 51* | 1 | 5 | 0.5 | 1 | 7
COc1ccc(-c2cc(C(=O)N3CCN(c4ccccc4)CC3)c3ccccc3n2)cc1OC | 89* | 0.1 | 0 | 0.1 | 93* | 16
C=CCSc1nnc(C)n1-c1ccc(Cl)cc1 | 52* | 0.7 | -5 | 0.5 | 30 | 22
COCc1nnc(NS(=O)(=O)c2ccc(Br)cc2)s1 | -13 | 0.4 | 9 | 1.1 | 57* | 7
CN(C)C(=O)NC(Nc1ccc(Cl)cc1Cl)C(Cl)(Cl)Cl (centres undefined) | 87* | 0.3 | 7 | 0.1 | 65* | 9
Cc1c(N=CC=Nc2c(C)n(C)n(-c3ccccc3)c2=O)c(=O)n(-c2ccccc2)n1C | -1 | 1 | . | 1 | 0 | .
O=C(Cc1ccccc1)Nc1nc(=O)c2ccccc2s1 | 26 | 0.8 | -6 | 0.7 | 16 | 17
CN=CC1=C(O)c2ccccc2C1=O | 18 | 1 | 14 | 0.8 | 2 | 22
Cn1c(Cl)nc2c1c(=O)n(Cc1cccc(Br)c1)c(=O)n2C | 94* | 0.6 | -8 | 0.1 | 39 | 12
CCCCNC(=O)CN(CCc1ccccc1)S(C)(=O)=O | 72* | 0.7 | -6 | 0.3 | 25 | 3
O=C(Cc1ccc(F)cc1)Nc1c2c(nn1-c1cccc(Cl)c1)CS(=O)C2 (centres undefined) | 100* | 0.6 | -2 | 0 | 38 | 10
COCCn1nnnc1CN1CCC(Cc2ccccc2)CC1 | . | . | 4 | . | . | 6
CCc1ccc(CN(C)CCc2ccccn2)cc1 | 89* | 0.8 | -18 | 0.1 | 21 | -2
SMILES | CYP2C19 inh | CYP2C9 activ | PostGolgi yeast | CYP2C19 activ | CYP2C9 inhib | PostGolgi ctrl
CCCCn1c(N)c(N(CCOC)C(=O)CSc2nc3ccc(C)cc3[nH]2)c(=O)[nH]c1=O | -13 | 1.1 | 6 | 1.1 | -10 | 5
O=C(CNC(=O)C1CCCCC1)NC1=NCCS1 | 15 | 0.9 | -3 | 0.8 | 10 | -2
CSc1ccccc1-n1nnnc1SCC(=O)NCc1cccs1 | . | . | -5 | . | . | 6
CCn1c(SCc2nc3ccccc3c(=O)[nH]2)nnc1-c1ccncc1 | 94* | 0.6 | 0 | 0.1 | 37 | 1
COc1ccccc1-c1cc2nc(C)c(CCC(=O)NC(C)CCc3ccco3)c(C)n2n1 (centres undefined) | 90* | 0.1 | 2 | 0.1 | 89* | 37*
FC(F)(F)c1cnc(Nc2ccc(N3CCOCC3)cc2)c(Cl)c1 | 40 | 1.6 | 0 | 0.6 | -63 | 11
